Measured potencies and affinities stand elsewhere.

The subject of this assay is Klebsiella pneumoniae. As to conditions: Concentration 32 ug.mL-1;; ASSAY_TEST Inhibition of Bacterial Growth; detection method Absorption (OD600); MEDIA CAMHB; plate type 384well; NBS; CORNING #3640; time 18 hr.
Consider `O=C(Cn1nc2c(N3CCOCC3)nccn2c1=O)NCc1cccs1`, for which the Inhibition came out at 15.07%.

In the case of `COc1cc(NC(=O)CSc2nnc3c(=O)n(-c4cccc(OC)c4)ccn23)cc(OC)c1`, the Inhibition turned out to be 6.06%. To `CCc1ccccc1Sc1nccn2c(=O)n(CC(=O)NCc3cccs3)nc12` belongs -0.44%. Consider `Cc1nnc2ccc(S(=O)(=O)N(Cc3cc(F)cc(F)c3)c3ccc(F)cc3)cn12`, for which the Inhibition stood at 7.75%.

With `Cc1cccc(CN(c2cc(C)cc(C)c2)S(=O)(=O)c2cccn3c(C)nnc23)c1`, the Inhibition is on record as 4.64%.

Turning to `Cc1ccc(-c2cc3c4nnc(CCC(=O)N5CCN(c6ccccn6)CC5)n4ccn3n2)cc1C`, the Inhibition came to 7.34%. `O=C(Cn1nc2c(Sc3ccccc3)nccn2c1=O)Nc1cc(F)ccc1F`: the Inhibition is listed as -2.16%. As to `CC(=O)c1ccc(NC(=O)Cn2nc3c(Sc4ccc(C)cc4C)nccn3c2=O)cc1`, the Inhibition is given as -3.02%.

For the molecule `CC(C)CCn1c(=O)c2ccc(C(=O)NC3CCCCC3)cc2n2c(=S)[nH]nc12`, the Inhibition came to 1.69%. In the case of `COc1ccc(NC(=O)CSc2nc3ccccc3n3c(C(C)C)nnc23)c(OC)c1`, the Inhibition was found to be 7.3%. Regarding `Cc1cccc(Sc2nccn3c(=O)n(CC(=O)Nc4ccc(Br)cc4C)nc23)c1`, the Inhibition was 8.64%. `CC(C)(C)Sc1ccc2nn(CC(=O)NCc3ccc(Cl)cc3)c(=O)n2n1`: the Inhibition worked out at 10.39%. As for `CC(C)c1nnc2c(SCC(=O)Nc3ccc4c(c3)OCO4)nc3ccccc3n12`, the Inhibition is 4.73%. Regarding `COc1ccccc1Cn1c(=O)c2sccc2n2c(=O)n(Cc3ccccc3)nc12`, the Inhibition was found to be 5.78%.

With `O=C(CSc1nc2ccccc2n2cnnc12)Nc1cccc(Br)c1`, the Inhibition is reported as 2.26%. Then `O=c1n(Cc2cccc(C(F)(F)F)c2)nc2c(S(=O)(=O)N3CCCCC3)cccn12`, with 6.48%. With `CC(C)CCNC(=O)Cn1nc2n(Cc3ccco3)c(=O)c3sccc3n2c1=O`, the Inhibition was 8.27%.

For `O=C(Cn1nc2c3cc(-c4ccc(F)cc4)nn3ccn2c1=O)N1CCN(c2ccccc2F)CC1`, the Inhibition was found to be 8.2%. On to `COc1ccc(NC(=O)Cn2nc3c(Oc4cccc(OC)c4)nccn3c2=O)cc1`, for which the Inhibition came to 3.68%. Turning to `CCC(Sc1nnc2c(=O)n(-c3cccc(OC)c3)ccn12)C(=O)Nc1cc(C)ccc1C` (centres undefined), the Inhibition worked out at 11.08%. To `COc1ccccc1NC(=O)Cn1nc2c(SCc3ccccc3)nccn2c1=O` belongs 0.49%; to `COc1ccc(-n2ccn3c(SCC(=O)N4CCN(c5ccccc5F)CC4)nnc3c2=O)cc1`, 15.6%. As to `Cc1ccccc1Cn1nc2c(=O)n(-c3ccc(Br)cc3)ccn2c1=O`, the Inhibition was 14.05%.

Turning to `Cc1ccc(Cn2c(=O)c3ccccc3n3c(=O)n(CC(=O)Nc4ccc5c(c4)OCCO5)nc23)cc1`, the Inhibition stood at 10.7%. For the molecule `COc1ccccc1NC(=O)Cn1c(=O)c2nnc(C(C)C)n2c2ccccc21`, the Inhibition stood at 6.56%.

As for `Cc1ccc(NC(=O)CSc2nc3ccccc3n3c(C)nnc23)cc1C`, the Inhibition is recorded as -6.18%.

In the case of `CCc1nnc2c(S(=O)(=O)N(Cc3cccc(C)c3)c3cccc(Cl)c3)cccn12`, the Inhibition came to 3.49%. As to `CC(C)c1ccc(NC(=O)Cn2nc3c(Sc4ccccc4)nccn3c2=O)cc1`, the Inhibition was -10.24%. Take `O=C(Cn1nc2c(SC3CCCCC3)nccn2c1=O)Nc1ccc(F)c(Cl)c1`: the Inhibition is 0.9%. `COc1ccc(OC)c(NC(=O)Cn2nc3c4cc(-c5ccc(Cl)cc5)nn4ccn3c2=O)c1`: the Inhibition turned out to be 3.06%. As for `O=C(Cn1nc2c(Oc3ccccc3)nccn2c1=O)Nc1ccc(Br)cc1F`, the Inhibition is recorded as -1.93%. In the case of `Cc1c(Cl)cccc1-n1ccn2c(=O)n(Cc3cccc(Cl)c3)nc2c1=O`, the Inhibition is 5.86%. Consider `COc1ccccc1-n1ccn2c(SCC(=O)Nc3ccc(C)cc3C)nnc2c1=O`, for which the Inhibition amounted to 11.64%. Then `COc1ccc(OC)c(NC(=O)Cn2nc3c(SCc4ccc(Cl)cc4)nccn3c2=O)c1`, with 1.59%.

Regarding `Cc1ccc(F)cc1NC(=O)CSc1nc2ccccc2n2c(C(C)C)nnc12`, the Inhibition is reported as 9.62%. Regarding `CCc1ccccc1Sc1nccn2c(=O)n(CC(=O)N3CCN(c4ccccc4)CC3)nc12`, the Inhibition is listed as -1.73%. As for `Cc1ccc(Oc2nccn3c(=O)n(CC(=O)Nc4ccc(Cl)cc4F)nc23)cc1`, the Inhibition was 8.24%. On to `O=C(Cn1nc2c(N3CCOCC3)nccn2c1=O)Nc1ccc(Br)cc1F`, for which the Inhibition was determined as 9.99%. Consider `O=C(CSc1nc2ccccc2n2cnnc12)Nc1cc(C(F)(F)F)ccc1Cl`, for which the Inhibition is 4.72%.

The record behind these values is ChEMBL document CHEMBL4513146, “CO-ADD screening of Karazin Kharkiv National University (Ukraine) compounds”.
